# PMC8384837, “Expanding the binding specificity for RNA recognition by a PUF domain”
# Changes are numbered by the printed parent chain.
# Experiments:
# Test in all cases: yeast three-hybrid, YBZ-1, SC-Leu-His + 0.5 mM 3-AT, 4 days
# Conditions in all cases: tags: N-Gal4 AD-HA kept; label: inside an RPR1-promoter hybrid RNA with tandem MS2 sites; ssRNA
# PUM1 PUF domain R6-IWL = biological target: T1, PUM1 PUF domain R6-IWL (Homo sapiens, UniProt Q14671 828-1176, N1043I;Y1044W;Q1047L)
# T1 sequence: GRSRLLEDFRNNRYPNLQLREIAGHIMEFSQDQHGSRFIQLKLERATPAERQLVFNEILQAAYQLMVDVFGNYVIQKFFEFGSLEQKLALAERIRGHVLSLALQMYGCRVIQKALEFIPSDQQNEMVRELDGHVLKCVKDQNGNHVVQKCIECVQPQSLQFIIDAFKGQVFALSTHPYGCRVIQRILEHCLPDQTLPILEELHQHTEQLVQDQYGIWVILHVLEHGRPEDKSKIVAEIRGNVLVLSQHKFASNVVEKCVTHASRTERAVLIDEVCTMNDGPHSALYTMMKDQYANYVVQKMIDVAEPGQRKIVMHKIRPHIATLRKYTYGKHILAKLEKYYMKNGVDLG
# Method in brief: (§1)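 A centromeric plasmid in strain YBZ-1 co-expressed Pumilio-1 PUF domain libraries, randomized at the three base-contacting residues of each repeat, with matching RNA elements; the strain carries a LexA–MS2 coat fusion and a HIS3 reporter. After four days on SC-Leu (input) or SC-Leu-His + 0.5 mM 3-AT (selection), the repeat regions were PCR-amplified and Illumina-sequenced. The interaction score is the log change in variant frequency from input to selection, using log2 and a pseudocount of 1 where absent.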
# PUM1 PUF domain R6-HHR = biological target: T2, PUM1 PUF domain R6-HHR (Homo sapiens, UniProt Q14671 828-1176, N1043H;Y1044H;Q1047R)
# T2 sequence: T1 sequence with I216H, W217H, L220R
# Method in brief: as §1
# PUM1 PUF domain R3-VFY = PUM1 PUF domain R3-VFY (Homo sapiens, UniProt Q14671 828-1176, C935V;R936F;Q939Y)
# Method in brief: as §1
# PUM1 PUF domain R4-EPS = PUM1 PUF domain R4-EPS (Homo sapiens, UniProt Q14671 828-1176, N971E;H972P;Q975S)
# Method in brief: as §1
# PUM1 PUF domain R4-GHF = PUM1 PUF domain R4-GHF (Homo sapiens, UniProt Q14671 828-1176, N971G;Q975F)
# Method in brief: as §1
# PUM1 PUF domain R8-HWV = PUM1 PUF domain R8-HWV (Homo sapiens, UniProt Q14671 828-1176, N1122H;Y1123W;Q1126V)
# Method in brief: as §1
# PUM1 PUF domain R1-QWK = PUM1 PUF domain R1-QWK (Homo sapiens, UniProt Q14671 828-1176, S863Q;R864W;Q867K)
# Method in brief: as §1
# PUM1 PUF domain R1-RRA = PUM1 PUF domain R1-RRA (Homo sapiens, UniProt Q14671 828-1176, S863R;Q867A)
# Method in brief: as §1
# PUM1 PUF domain R5-RCV = PUM1 PUF domain R5-RCV (Homo sapiens, UniProt Q14671 828-1176, C1007R;R1008C;Q1011V)
# Method in brief: as §1
# PUM1 PUF domain R5-RMG = PUM1 PUF domain R5-RMG (Homo sapiens, UniProt Q14671 828-1176, C1007R;R1008M;Q1011G)
# Method in brief: as §1
# PUM1 PUF domain R3-RRS = PUM1 PUF domain R3-RRS (Homo sapiens, UniProt Q14671 828-1176, C935R;Q939S)
# Method in brief: as §1
# PUM1 PUF domain R5-EAC = PUM1 PUF domain R5-EAC (Homo sapiens, UniProt Q14671 828-1176, C1007E;R1008A;Q1011C)
# Method in brief: as §1
# PUM1 PUF domain R4-CNA = PUM1 PUF domain R4-CNA (Homo sapiens, UniProt Q14671 828-1176, N971C;H972N;Q975A)
# Method in brief: as §1
sequence,measurement,setting,value
GGCUAGAACUAGUGGAUCCCCCGGCGCCCGGCGGCUCGAGCCCGGGUAAGUGUAAAUAGUCUGCAUGCCGCCGGGCGCCAUGCCUGCAGGUCGACUCUAGAAAACAUG,binding signal,PUM1 PUF domain R6-IWL,3.09 log2 enrichment (interaction score)
same,binding signal,PUM1 PUF domain R6-HHR,5.44 log2 enrichment (interaction score)
same,binding signal,PUM1 PUF domain R3-VFY,6.12 log2 enrichment (interaction score)
same,binding signal,PUM1 PUF domain R4-EPS,3.28 log2 enrichment (interaction score)
same,binding signal,PUM1 PUF domain R4-GHF,4.42 log2 enrichment (interaction score)
same,binding signal,PUM1 PUF domain R8-HWV,3.05 log2 enrichment (interaction score)
GGCUAGAACUAGUGGAUCCCCCGGCGCCCGGCGGCUCGAGCCCGGGUAAGUGUAAAUCGUCUGCAUGCCGCCGGGCGCCAUGCCUGCAGGUCGACUCUAGAAAACAUG,binding signal,PUM1 PUF domain R1-QWK,5.98 log2 enrichment (interaction score)
same,binding signal,PUM1 PUF domain R1-RRA,2.68 log2 enrichment (interaction score)
GGCUAGAACUAGUGGAUCCCCCGGCGCCCGGCGGCUCGAGCCCGGGUAAGUGUCAAUAGUCUGCAUGCCGCCGGGCGCCAUGCCUGCAGGUCGACUCUAGAAAACAUG,binding signal,PUM1 PUF domain R5-RCV,2.81 log2 enrichment (interaction score)
same,binding signal,PUM1 PUF domain R5-RMG,2.42 log2 enrichment (interaction score)
GGCUAGAACUAGUGGAUCCCCCGGCGCCCGGCGGCUCGAGCCCGGGUAAGUGUAAUUAGUCUGCAUGCCGCCGGGCGCCAUGCCUGCAGGUCGACUCUAGAAAACAUG,binding signal,PUM1 PUF domain R3-RRS,3.9 log2 enrichment (interaction score)
same,binding signal,PUM1 PUF domain R3-VFY,5.89 log2 enrichment (interaction score)
GGCUAGAACUAGUGGAUCCCCCGGCGCCCGGCGGCUCGAGCCCGGGUAAGUGUGAAUAGUCUGCAUGCCGCCGGGCGCCAUGCCUGCAGGUCGACUCUAGAAAACAUG,binding signal,PUM1 PUF domain R5-EAC,3.49 log2 enrichment (interaction score)
GGCUAGAACUAGUGGAUCCCCCGGCGCCCGGCGGCUCGAGCCCGGGUAAGUGUAAAUUGUCUGCAUGCCGCCGGGCGCCAUGCCUGCAGGUCGACUCUAGAAAACAUG,binding signal,PUM1 PUF domain R1-RRA,1.49 log2 enrichment (interaction score)
GGCUAGAACUAGUGGAUCCCCCGGCGCCCGGCGGCUCGAGCCCGGGUAAGUGUACAUAGUCUGCAUGCCGCCGGGCGCCAUGCCUGCAGGUCGACUCUAGAAAACAUG,binding signal,PUM1 PUF domain R4-CNA,2.26 log2 enrichment (interaction score)
GGCUAGAACUAGUGGAUCCCCCGGCGCCCGGCGGCUCGAGCCCGGGUAAGUGUAUAUAGUCUGCAUGCCGCCGGGCGCCAUGCCUGCAGGUCGACUCUAGAAAACAUG,binding signal,PUM1 PUF domain R4-CNA,1.78 log2 enrichment (interaction score)
GGCUAGAACUAGUGGAUCCCCCGGCGCCCGGCGGCUCGAGCCCGGGUAAGCGUAAAUAGUCUGCAUGCCGCCGGGCGCCAUGCCUGCAGGUCGACUCUAGAAAACAUG,binding signal,PUM1 PUF domain R8-HWV,4.26 log2 enrichment (interaction score)
